Inconclusive results are not listed. Activity calls are given as the source filed them. The calls were made as follows: active = hit-call score of the fitted dose curve at least 0.9, where 1 is the maximum; inconclusive = response in the unintended direction; inactive = score below 0.9.
Target: Caspase-1 (Homo sapiens) (UniProt P29466)
Test: NVS_ENZ_hCASP1: NovaScreen (NVS) Enzymatic Assay for human Caspase 1 (CASP1) (AID 2283132)
Experimental: NVS_ENZ_hCASP1 is a biochemical, single-readout assay that uses extracted gene-proteins from E. coli in a cell-free assay. Measurements were taken 1 hour after chemical dosing in a 96-well plate.NVS_ENZ_hCASP1 is one of one assay component(s) measured or calculated from the NVS_ENZ_hCASP1 assay. It is designed to make measurements of enzyme activity, a form of enzyme reporter, as detected with fluorescence intensity signals by Fluorescence technology.Data from the assay component NVS_ENZ_hCASP1 was analyzed into 1 assay endpoint. This assay endpoint, NVS_ENZ_hCASP1, was analyzed in the positive analysis fitting direction relative to DMSO as the negative control and baseline of activity. Using a type of enzyme reporter, loss-of-signal activity can be used to understand changes in the enzymatic activity as they relate to the gene CASP1. Furthermore, this assay endpoint can be referred to as a primary readout, because this assay has produced multiple assay endpoints where this one serves a enzymatic activity function. To generalize the intended target to other relatable targets, this assay endpoint is annotated to the protease intended target family, where the subfamily is cysteine protease.
Binding assays used specific radioligands (tritiated, iodinated) with non-radioactive competitive displacement ligands in agonist or antagonist protocols (as indicated) and various reference compounds and inhibitors to titrate specific binding to receptors and transporters. Most enzyme assays (CYPs, kinases, phosphatases, proteases, HDACs) used recombinant protein and specific substrates (fluorescence mostly, some colorimetric and radioactive) and inhibitors, followed by a biochemical separation of substrate and product. All assays for the biochemical HTS were initially run in duplicate at a single concentration (10 uM for CYP450 assays and 25 uM for all others). Assay-chemical combinations meeting a pre-defined threshold (e.g., 30% inhibition and other criteria defined below) were then run in singleton concentration-response format with maximum concentration of 20 uM for CYPs and 50 uM for all others. Each assay was run with positive and negative controls, and concurrent controls on every plate. The follow-up (secondary) screen tested active chemical-pairs in concentration series, as well as a few additional assays not tested in the primary screen, some selected negative inactives, and several cases re-run in the concentration series for confirmatory purposes.

Sequence of Caspase-1 (Homo sapiens) (P29466 whole entry, looked up): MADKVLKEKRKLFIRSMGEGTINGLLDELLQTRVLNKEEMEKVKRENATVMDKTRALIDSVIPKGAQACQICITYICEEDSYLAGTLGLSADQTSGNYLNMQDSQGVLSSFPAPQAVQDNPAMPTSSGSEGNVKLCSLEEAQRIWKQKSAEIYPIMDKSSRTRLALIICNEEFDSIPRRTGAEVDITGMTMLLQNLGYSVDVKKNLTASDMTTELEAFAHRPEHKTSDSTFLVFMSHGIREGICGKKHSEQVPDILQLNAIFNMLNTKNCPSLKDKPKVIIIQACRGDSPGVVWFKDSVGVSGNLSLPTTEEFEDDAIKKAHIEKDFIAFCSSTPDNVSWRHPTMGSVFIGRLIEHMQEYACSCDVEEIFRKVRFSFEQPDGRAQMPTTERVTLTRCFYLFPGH

Row | Compound | AC50 | outcome
1 | CCc1cc(SCc2sc(-c3ccc(C(F)(F)F)cc3)nc2CN2CCN(c3ccc(OC)cc3)CC2)ccc1OCC(=O)O | 46.1 µM (active) | 
2 | OC[C@H]1O[C@@](CO)(O[C@H]2O[C@H](CO)[C@@H](O)[C@H](O)[C@H]2O)[C@@H](O)[C@@H]1O |  | inactive
3 | CCC(O)=C1C(=O)CC(C(=O)O)CC1=O (stereo not given) |  | inactive
4 | S=C([S-])NCCNC(=S)[S-].[Mn+2] |  | inactive
5 | Nc1ccc2c(c1)C(=O)c1ccccc1C2=O |  | inactive
6 | CCOc1cccc(-n2cc(C(=O)N3CCN(c4cc(C(=O)O)c5ccccc5c4)CC3)nc2-c2ccc(C)cc2)c1 |  | inactive
7 | O=S(=O)(O)c1ccc(N=Nc2c(O)ccc3cc(S(=O)(=O)O)ccc23)cc1 | 25 µM (active) | 
8 | CCCCCCC(C)OC(=O)COc1nc(F)c(Cl)c(N)c1Cl (stereo not given) |  | inactive
9 | COc1cc(S(=O)(=O)O)c(C)cc1N=Nc1c(O)ccc2cc(S(=O)(=O)O)ccc12 | 25 µM (active) | 
10 | S=C(S)NCCNC(=S)S.[Mn+2].[S-]C([S-])=NCCN=C([S-])[S-].[Zn+2] |  | inactive
11 | CN(C)c1ccc(C(=C2C=CC(=[N+](C)C)C=C2)c2ccc(N(C)C)cc2)cc1 |  | inactive
12 | O=C(OC[C@H]1O[C@@H](OC(=O)c2cc(O)c(O)c(OC(=O)c3cc(O)c(O)c(O)c3)c2)[C@H](OC(=O)c2cc(O)c(O)c(OC(=O)c3cc(O)c(O)c(O)c3)c2)[C@@H](OC(=O)c2cc(O)c(O)c(OC(=O)c3cc(O)c(O)c(O)c3)c2)[C@@H]1OC(=O)c1cc(O)c(O)c(OC(=O)c2cc(O)c(O)c(O)c2)c1)c1cc(O)c(O)c(OC(=O)c2cc(O)c(O)c(O)c2)c1 | 1.14 µM (active) | 
13 | O=C1c2c(O)cccc2Cc2cccc(O)c21 | 5.01 µM (active) | 
14 | COc1cc(-c2nc(NC(=O)c3cc4cc(C)cc(C)c4n3CC(=O)O)sc2CCC2CCCCC2)c(OC)cc1Cl | 29.1 µM (active) | 
15 | Oc1cc2ccccc2c2ccccc12 | 12.1 µM (active) | 

Source: PubChem BioAssay (EPA / NIEHS)
